“And” between values parts separate entries of the source, which are not always exact repeats. Identical values can stand only once. The panel holds about 83,000 compounds, 20% with a hit somewhere; the sample as a whole holds those more often.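 Each cell line was grown in a 96-well plate and treated with one concentration of compound for 48 hours. Values below 10 were considered active.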 Unmarked numbers belong to inactive results. The source made the active and inactive calls.
tested on: MDA-MB-468 breast; experiment: NCI-60 one-dose screen, 48 h (100 = growth as untreated, 0 = no growth, -100 = all killed); conditions: 10 µM unless noted

SMILES	growth
Cc1cc(NC(=O)c2cccc(C(F)(F)F)c2)ccc1-n1ccc2c(NC(=O)c3ccccc3)nccc21	111%
CN(C)S(=O)(=O)c1ccc(S(=O)(=O)Nc2cccc(Cl)c2N2CCCCC2)cc1	67.8%
Cc1ccc(N2C(=O)CCC2=O)cc1	103%
O=C(CCC(=O)N/N=C/c1ccccc1O)N/N=C/c1ccccc1O	62.8%
Cc1nn(-c2ccccc2)c(Oc2ccccc2)c1/C=N/NC(=O)Cn1c(=O)sc2ccccc21	13.7%
COc1cc(OC)c(C2SCC(=O)N2Nc2ncnc3ccccc23)cc1OC (stereo not given)	111%
O=C(N/N=C\c1cc(Br)ccc1O)c1ccncc1	24%
O=S(=O)(NCCCNc1nccc(-c2[nH]c(-c3ccccc3)nc2-c2ccc(Cl)c(O)c2)n1)c1ccc(Br)cc1	25.9%
Cc1nn(-c2ccccc2)c2nc3nc4c(c(N)c3c(-c3ccc(Cl)cc3)c12)CCCC4	104%
COc1cccc(-c2nc3sccn3c2-c2ccnc(NCCN3CCCNS3(=O)=O)n2)c1	102%
CCCCOc1nc2ccc(Cl)cc2cc1/C=C/C(=O)/C=C/c1ccc(Cl)cc1	79.5%
COc1ccc(/C(C)=C(/c2ccc(OCCCN(C)C)cc2)c2ccc(OC(=O)Cc3ccccc3)cc2)cc1	87.2%
COc1cc2oc(-c3cccc(C(=O)N[C@@H](CC(C)C)C(=O)OC(C)(C)C)c3)cc(=O)c2c(OC)c1OC	85.6%
COc1cc(-c2nc(-c3ccccc3)[nH]c2-c2ccnc(NCCCNS(=O)(=O)c3cccc(F)c3)n2)ccc1Cl	43.2%
COc1ccc2c(c1)OC(N)=C(C#N)C2c1ccc(F)cc1 (stereo not given)	7.54% (active)
CC(CN1CCCCC1)NC(=O)c1scnc1-c1ccccc1 (stereo not given)	111%
C=C(C)[C@@H]1CC[C@]2(C(=O)O)CC[C@]3(C)[C@H](CC[C@@H]4[C@@]5(C)CCC(NC(=O)c6cccc(OC(C)=O)c6OC(C)=O)C(C)(C)[C@@H]5CC[C@]43C)[C@@H]12 (stereo not given in full)	-5.31% (active)
CC1=C([Se]CC(OC(=O)CC[Se]c2ccccc2)C(=O)NCCCCCC(=O)OCc2ccccc2)C(=O)c2ccccc2C1=O (stereo not given)	-7.59% (active)
O=C(NC(=O)c1ccc(F)c(Cl)c1)NC1CC1	103% and 87.4%
Cc1nc(-c2ccccc2)cc2c(O)c(C(=O)N/N=C/c3ccc(N(C)C)cc3)[nH]c(=O)c12	77.6%

SMILES	growth
CN1CCN(Cc2ccc(NC(=O)c3cncc(C#Cc4cnc5ccc(OC6CCOCC6)nn45)c3)cc2C(F)(F)F)CC1	-62.5% (active)
COC(=O)c1ccc(NC(=O)c2ccc(-c3cccc([N+](=O)[O-])c3)o2)cc1	96.5%
O=C1c2ccc3c4c(ccc(c24)C(=O)N1CCCNCc1ccccc1)C(=O)N(CCCNCc1ccccc1)C3=O	-95.5% (active)
C=C1C(=O)O[C@H]2[C@H]1CC/C(COC(=O)/C=C\C(=O)NCc1ccc(Cn3c(=O)sn(CCCl)c3=O)cc1)=C\CC[C@@]1(C)O[C@@H]21	43%
C[PH+](c1nc2ccccc2nc1[PH+](C)C(C)(C)C)C(C)(C)C.C[PH+](c1nc2ccccc2nc1[PH+](C)C(C)(C)C)C(C)(C)C.[Au+].[Cl-] (stereo not given)	-80.7% (active)
N#C/C(=C\c1c(-c2ccccc2)[nH]c2ccccc12)S(=O)(=O)c1ccccc1	20.5%
COC(=O)C1CCCN(S(=O)(=O)/N=C2\NC(=O)NC2=C(Cl)Cl)C1 (stereo not given)	32.8%
Cc1nn(-c2ccccc2)c(N2CCOCC2)c1-c1nc2ccc([N+](=O)[O-])cc2[nH]1	94.3%
COc1ccccc1NC(=O)C1=C(C)NC(C)=C(C(=O)Nc2ccccc2OC)C1c1cccc([N+](=O)[O-])c1	74.3%
O=S(=O)(NC1CC2CCC1C2)c1ccc2c(c1)C(=NO)c1cc(S(=O)(=O)NC3CC4CCC3C4)ccc1-2 (stereo not given)	-61.9% (active)
COc1ccc(-c2cc(-c3cc4ccccc4oc3=O)n(-c3ccccc3)n2)cc1	87.3%
O=C(NNc1nc2cc(F)ccc2n2c(CN3CCCC3)ccc12)c1cnccn1	-14.4% (active)
CCOC(=O)C1CCN(S(=O)(=O)/N=C2/NC(=O)NC2=C(Cl)Cl)CC1	-22.2% (active)
COc1ccc(/C=C2\Oc3cc(OCCN4CCC(Cc5ccccc5)CC4)ccc3C2=O)cc1OC	31%
CCNC(=O)N1CCc2cc(OC)c(OCCc3ccc(OC)cc3)cc2C1c1ccc([N+](=O)[O-])cc1C (stereo not given)	-5.05% (active)
C[C@]12CC[C@@H]3c4ccc(O)c([N+](=O)[O-])c4CC[C@H]3[C@@H]1CC[C@@H]2NS(=O)(=O)c1cccc(Br)c1	39.8%
O=C(Nc1ccc(Cl)c(C(F)(F)F)c1)Nc1ccc(-c2cccnc2)cc1N1CCC(CO)CC1	12.6%
CC1CC2C3CCC4=CC(=O)CCC4(C)C3CCC2(C)C1(O)C(=O)CO (stereo not given)	115%
O=C(O)C1CSC(c2ccccc2)N1 (stereo not given)	96.7%
CN(C)c1cccc2c(S(=O)(=O)Nc3cccc(-c4csc(NC(=O)CCCCCN5CCN(CCO)CC5)n4)c3)cccc12	79.3%

From PubChem BioAssay (NCI)
